Reference: the supplement of paper PMC10849652
The full data set covers some 8,800 targets. This sample favours those with a hit. About 0.5% of all pairs of compound and target were hits.

Experiments:
Assay in all cases: log2 fold change, soluble protein after heating vs DMSO (PISA); higher = thermal stabilisation; K562 lysate, 10 uM; active = over 0.2 and 3.5 SD of the protein, either way, in both replicates (recomputed)
ibrutinib = compound: C=CC(=O)N1CCC[C@@H](n2nc(-c3ccc(Oc4ccccc4)cc3)c3c(N)ncnc32)C1 [ibrutinib]
Procedure, shortened: (§1)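 Values give the log-two fold change in thermal stability against solvent controls, from duplicates. Crude K562 extract at 1 mg/mL protein, made by dounce homogenisation in PBS pH 7.4 with 1 mM MgCl2, was treated with 10 μM compound for 30 min. After 3 min heating across 48°C-58°C, aliquots were pooled, adjusted to 0.5% NP-40 at 4°C and centrifuged at 21,000xg for 90 min. The supernatant was measured by TMTpro 16plex LC-MS/MS with channel sums equalised.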

[1] = compound: CC(=O)c1cnc2ccc(-c3cc(Cl)c(O)c(Cl)c3)nc2c1N[C@H]1CC[C@H](CN(C)C)CC1
Procedure, shortened: as §1

ralimetinib = compound: CC(C)(C)Cn1c(N)nc2ccc(-c3[nH]c(C(C)(C)C)nc3-c3ccc(F)cc3)nc21 [ralimetinib]
Procedure, shortened: as §1

[2] = compound: CC(C)(O)CC(=O)NCCn1ccc2ncnc(Nc3ccc(Oc4cccc(C(F)(F)F)c4)c(Cl)c3)c21
Procedure, shortened: as §1

[3] = compound: CC(C)C1=C2N=C(C=C(N2N=C1)NCC3=CC=CC=C3)NCCCCCCN
Procedure, shortened: as §1

[4] = compound: CC1=C(C(CC(=O)N1)C2=CC=C(C=C2)C(F)(F)F)C(=O)NC3=C(C=C4C(=C3)C=NN4)F
Procedure, shortened: as §1

[5] = compound: CC1=C(C2=C(C=C1)C(=O)C3=CC=CC=C3N2CCCN)C
Procedure, shortened: as §1

[6] = compound: CC1=C(C=C(C=C1)NC(=O)C2=CC(=CC=C2)C(C)(C)C#N)NC3=CC4=C(C=C3)N=CN(C4=O)C
Procedure, shortened: as §1

[7] = compound: CC1=C(C=C(C=C1)NC(=O)C2=CC(=CC=C2)N(C)C)NC(=O)C3=CC=C(C=C3)O
Procedure, shortened: as §1

[8] = compound: CC1=CC=C(C=C1)SC2=C3C=C(SC3=CN=C2)C(=O)N
Procedure, shortened: as §1

vemurafenib = compound: CCCS(=O)(=O)Nc1ccc(F)c(C(=O)c2c[nH]c3ncc(-c4ccc(Cl)cc4)cc23)c1F [vemurafenib]
Procedure, shortened: as §1

[9] = compound: CCCS(=O)(=O)Nc1ccc(F)c(C(=O)c2c[nH]c3ncc(Cl)cc23)c1F
Procedure, shortened: as §1

barasertib = compound: CCN(CCCOc1ccc2c(Nc3cc(CC(=O)Nc4cccc(F)c4)[nH]n3)ncnc2c1)CCOP(=O)(O)O [barasertib]
Procedure, shortened: as §1

[10] = compound: CC[C@@H]1C(=O)N(C)c2cnc(Nc3ccc(C(=O)NC4CCN(C)CC4)cc3OC)nc2N1C1CCCC1
Procedure, shortened: as §1

volasertib = compound: CC[C@@H]1C(=O)N(C)c2cnc(Nc3ccc(C(=O)N[C@H]4CC[C@H](N5CCN(CC6CC6)CC5)CC4)cc3OC)nc2N1C(C)C [volasertib]
Procedure, shortened: as §1

[11] = compound: CCn1c(C(=O)N(C2CC2)C2CC2)cc2c3c(ncn3C)c(Nc3cc(C)n(C)n3)nc21
Procedure, shortened: as §1

[12] = compound: CCn1cc(-c2ccnc3[nH]c(-c4cccc(CN(C)C)c4)cc23)c(-c2ccc(NC(=O)N(C)C)cc2)n1
Procedure, shortened: as §1

[13] = compound: CN1CCC(CNc2ccc3ncc(-c4cccc(OC(F)(F)F)c4)n3n2)CC1
Procedure, shortened: as §1

saracatinib = compound: CN1CCN(CCOc2cc(OC3CCOCC3)c3c(Nc4c(Cl)ccc5c4OCO5)ncnc3c2)CC1 [saracatinib]
Procedure, shortened: as §1

sotrastaurin = compound: CN1CCN(c2nc(C3=C(c4c[nH]c5ccccc45)C(=O)NC3=O)c3ccccc3n2)CC1 [sotrastaurin]
Procedure, shortened: as §1

Measured: log2 fold change

DSN1 (UniProt Q9H410)
inactive: ibrutinib -0.004 | [1] -0.023 | ralimetinib 0.011 | [2] 0.001 | [3] -0.015 | [4] 0.024 | [5] -0.018 | [6] 0.017 | [7] 0.025 | [8] -0.011 | vemurafenib 0 | [9] 0.043 | barasertib 0.007 | [10] 0.034 | volasertib 0.001 | [11] 0.001 | [12] -0.017 | [13] 0.01 | saracatinib 0.034 | sotrastaurin 0.003

FIGNL1 (UniProt Q6PIW4)
inactive: ibrutinib 0 | [1] 0.063 | ralimetinib 0.04 | [2] 0.022 | [3] -0.006 | [4] -0.067 | [5] 0.008 | [6] -0.002 | [7] 0.02 | [8] 0.037 | vemurafenib -0.012 | [9] 0.042 | barasertib 0.03 | [10] -0.063 | volasertib -0.047 | [11] 0.027 | [12] -0.108 | [13] 0.036 | saracatinib 0.006 | sotrastaurin -0.015

DYNC1I2 isoform 5 (UniProt Q13409)
inactive: ibrutinib 0.022 | [1] -0.021 | ralimetinib 0 | [2] -0.014 | [3] 0.004 | [4] 0.012 | [5] -0.007 | [6] -0.012 | [7] 0.008 | [8] -0.003 | vemurafenib -0.015 | [9] 0.013 | barasertib -0.03 | [10] -0.012 | volasertib -0.013 | [11] -0.016 | [12] -0.017 | [13] 0.017 | saracatinib 0.003 | sotrastaurin -0.034

EWSR1 isoform 5 (UniProt Q01844)
Sequence of UniProt Q01844 (Q01844 whole entry, looked up): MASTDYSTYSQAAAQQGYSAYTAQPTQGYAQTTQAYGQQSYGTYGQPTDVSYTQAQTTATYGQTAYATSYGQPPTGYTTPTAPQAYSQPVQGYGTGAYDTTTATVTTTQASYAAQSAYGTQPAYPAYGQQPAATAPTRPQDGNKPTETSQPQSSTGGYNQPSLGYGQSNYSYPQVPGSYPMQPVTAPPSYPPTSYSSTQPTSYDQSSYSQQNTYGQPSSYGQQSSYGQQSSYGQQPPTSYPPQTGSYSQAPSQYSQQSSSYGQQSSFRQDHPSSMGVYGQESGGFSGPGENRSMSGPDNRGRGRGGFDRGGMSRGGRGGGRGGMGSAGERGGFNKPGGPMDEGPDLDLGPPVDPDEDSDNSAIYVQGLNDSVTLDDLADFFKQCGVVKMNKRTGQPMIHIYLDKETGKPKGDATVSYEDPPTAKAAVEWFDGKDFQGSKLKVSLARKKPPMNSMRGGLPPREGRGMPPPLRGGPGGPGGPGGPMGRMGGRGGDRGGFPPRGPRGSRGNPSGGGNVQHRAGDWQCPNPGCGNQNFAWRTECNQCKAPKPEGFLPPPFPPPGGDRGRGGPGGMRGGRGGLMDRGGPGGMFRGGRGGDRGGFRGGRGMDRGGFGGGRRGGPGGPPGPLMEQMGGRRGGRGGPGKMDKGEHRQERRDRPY
inactive: ibrutinib -0.016 | [1] -0.026 | ralimetinib -0.017 | [2] -0.011 | [3] 0.038 | [4] -0.012 | [5] 0.016 | [6] -0.023 | [7] -0.033 | [8] 0 | vemurafenib 0.033 | [9] -0.023 | barasertib -0.013 | [10] 0.039 | volasertib 0.045 | [11] -0.006 | [12] -0.019 | [13] 0.021 | saracatinib -0.017 | sotrastaurin 0.037

FYCO1 isoform 4 (UniProt Q9BQS8)
inactive: ibrutinib -0.012 | [1] -0.015 | ralimetinib 0.021 | [2] -0.026 | [3] 0 | [4] 0.029 | [5] -0.019 | [6] -0.003 | [7] -0.028 | [8] 0 | vemurafenib 0.024 | [9] 0.019 | barasertib 0.045 | [10] 0.027 | volasertib -0.004 | [11] 0.031 | [12] -0.104 | [13] 0.063 | saracatinib 0.04 | sotrastaurin 0

FBXO9 (UniProt Q9UK97)
Sequence of UniProt Q9UK97 (Q9UK97 whole entry, looked up): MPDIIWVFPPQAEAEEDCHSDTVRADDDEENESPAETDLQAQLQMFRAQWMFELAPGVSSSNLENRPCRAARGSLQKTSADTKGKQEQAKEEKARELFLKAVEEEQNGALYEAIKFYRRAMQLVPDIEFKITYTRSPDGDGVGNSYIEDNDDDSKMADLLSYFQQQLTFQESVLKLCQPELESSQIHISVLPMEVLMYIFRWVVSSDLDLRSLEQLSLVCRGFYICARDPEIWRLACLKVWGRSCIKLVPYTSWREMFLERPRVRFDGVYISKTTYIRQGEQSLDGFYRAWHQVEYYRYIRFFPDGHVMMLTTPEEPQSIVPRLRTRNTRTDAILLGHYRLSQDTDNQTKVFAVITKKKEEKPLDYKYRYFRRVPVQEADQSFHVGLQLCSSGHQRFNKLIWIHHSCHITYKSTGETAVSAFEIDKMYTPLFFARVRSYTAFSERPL
inactive: ibrutinib 0.006 | [1] -0.014 | ralimetinib -0.046 | [2] 0.077 | [3] -0.09 | [4] 0.009 | [5] 0.019 | [6] 0.017 | [7] 0.047 | [8] 0.026 | vemurafenib -0.025 | [9] 0.007 | barasertib 0.116 | [10] 0.135 | volasertib -0.012 | [11] -0.015 | [12] 0.049 | [13] -0.083 | saracatinib -0.013 | sotrastaurin 0.021

FIG4 (UniProt Q92562)
Sequence of UniProt Q92562 (Q92562 whole entry, looked up): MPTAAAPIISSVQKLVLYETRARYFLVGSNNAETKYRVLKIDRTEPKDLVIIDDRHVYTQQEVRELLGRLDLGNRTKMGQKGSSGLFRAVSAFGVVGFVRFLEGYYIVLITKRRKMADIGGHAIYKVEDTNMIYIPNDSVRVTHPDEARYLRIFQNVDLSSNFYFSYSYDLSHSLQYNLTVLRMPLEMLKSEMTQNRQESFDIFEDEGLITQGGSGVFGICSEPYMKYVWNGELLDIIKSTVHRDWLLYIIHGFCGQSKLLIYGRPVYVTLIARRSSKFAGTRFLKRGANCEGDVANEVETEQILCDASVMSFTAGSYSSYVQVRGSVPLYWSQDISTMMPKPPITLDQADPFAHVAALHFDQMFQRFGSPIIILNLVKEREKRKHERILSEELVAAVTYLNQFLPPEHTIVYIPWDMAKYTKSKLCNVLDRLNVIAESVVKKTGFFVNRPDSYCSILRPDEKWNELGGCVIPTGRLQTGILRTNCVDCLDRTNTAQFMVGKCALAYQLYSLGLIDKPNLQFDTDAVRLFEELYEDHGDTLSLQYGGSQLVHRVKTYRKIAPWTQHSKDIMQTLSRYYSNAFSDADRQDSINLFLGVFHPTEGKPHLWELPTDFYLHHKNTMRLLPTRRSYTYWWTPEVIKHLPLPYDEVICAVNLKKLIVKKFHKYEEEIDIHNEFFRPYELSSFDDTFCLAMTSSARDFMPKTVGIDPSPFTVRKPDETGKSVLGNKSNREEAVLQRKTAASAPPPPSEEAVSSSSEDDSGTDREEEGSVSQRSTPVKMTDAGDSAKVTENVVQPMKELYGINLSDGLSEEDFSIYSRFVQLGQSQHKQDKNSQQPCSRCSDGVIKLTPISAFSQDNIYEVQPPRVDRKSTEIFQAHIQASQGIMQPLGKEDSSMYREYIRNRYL
inactive: ibrutinib 0.14 | [1] -0.07 | ralimetinib -0.01 | [2] -0.115 | [3] -0.012 | [4] -0.248 | [5] 0.029 | [6] -0.093 | [7] -0.085 | [8] 0.012 | vemurafenib 0.107 | [9] 0.071 | barasertib -0.085 | [10] -0.201 | volasertib -0.012 | [11] -0.045 | [12] 0.104 | [13] -0.012 | saracatinib 0.032 | sotrastaurin 0.092

GBF1 (UniProt Q92538)
Sequence of UniProt Q92538 (Q92538 whole entry, looked up): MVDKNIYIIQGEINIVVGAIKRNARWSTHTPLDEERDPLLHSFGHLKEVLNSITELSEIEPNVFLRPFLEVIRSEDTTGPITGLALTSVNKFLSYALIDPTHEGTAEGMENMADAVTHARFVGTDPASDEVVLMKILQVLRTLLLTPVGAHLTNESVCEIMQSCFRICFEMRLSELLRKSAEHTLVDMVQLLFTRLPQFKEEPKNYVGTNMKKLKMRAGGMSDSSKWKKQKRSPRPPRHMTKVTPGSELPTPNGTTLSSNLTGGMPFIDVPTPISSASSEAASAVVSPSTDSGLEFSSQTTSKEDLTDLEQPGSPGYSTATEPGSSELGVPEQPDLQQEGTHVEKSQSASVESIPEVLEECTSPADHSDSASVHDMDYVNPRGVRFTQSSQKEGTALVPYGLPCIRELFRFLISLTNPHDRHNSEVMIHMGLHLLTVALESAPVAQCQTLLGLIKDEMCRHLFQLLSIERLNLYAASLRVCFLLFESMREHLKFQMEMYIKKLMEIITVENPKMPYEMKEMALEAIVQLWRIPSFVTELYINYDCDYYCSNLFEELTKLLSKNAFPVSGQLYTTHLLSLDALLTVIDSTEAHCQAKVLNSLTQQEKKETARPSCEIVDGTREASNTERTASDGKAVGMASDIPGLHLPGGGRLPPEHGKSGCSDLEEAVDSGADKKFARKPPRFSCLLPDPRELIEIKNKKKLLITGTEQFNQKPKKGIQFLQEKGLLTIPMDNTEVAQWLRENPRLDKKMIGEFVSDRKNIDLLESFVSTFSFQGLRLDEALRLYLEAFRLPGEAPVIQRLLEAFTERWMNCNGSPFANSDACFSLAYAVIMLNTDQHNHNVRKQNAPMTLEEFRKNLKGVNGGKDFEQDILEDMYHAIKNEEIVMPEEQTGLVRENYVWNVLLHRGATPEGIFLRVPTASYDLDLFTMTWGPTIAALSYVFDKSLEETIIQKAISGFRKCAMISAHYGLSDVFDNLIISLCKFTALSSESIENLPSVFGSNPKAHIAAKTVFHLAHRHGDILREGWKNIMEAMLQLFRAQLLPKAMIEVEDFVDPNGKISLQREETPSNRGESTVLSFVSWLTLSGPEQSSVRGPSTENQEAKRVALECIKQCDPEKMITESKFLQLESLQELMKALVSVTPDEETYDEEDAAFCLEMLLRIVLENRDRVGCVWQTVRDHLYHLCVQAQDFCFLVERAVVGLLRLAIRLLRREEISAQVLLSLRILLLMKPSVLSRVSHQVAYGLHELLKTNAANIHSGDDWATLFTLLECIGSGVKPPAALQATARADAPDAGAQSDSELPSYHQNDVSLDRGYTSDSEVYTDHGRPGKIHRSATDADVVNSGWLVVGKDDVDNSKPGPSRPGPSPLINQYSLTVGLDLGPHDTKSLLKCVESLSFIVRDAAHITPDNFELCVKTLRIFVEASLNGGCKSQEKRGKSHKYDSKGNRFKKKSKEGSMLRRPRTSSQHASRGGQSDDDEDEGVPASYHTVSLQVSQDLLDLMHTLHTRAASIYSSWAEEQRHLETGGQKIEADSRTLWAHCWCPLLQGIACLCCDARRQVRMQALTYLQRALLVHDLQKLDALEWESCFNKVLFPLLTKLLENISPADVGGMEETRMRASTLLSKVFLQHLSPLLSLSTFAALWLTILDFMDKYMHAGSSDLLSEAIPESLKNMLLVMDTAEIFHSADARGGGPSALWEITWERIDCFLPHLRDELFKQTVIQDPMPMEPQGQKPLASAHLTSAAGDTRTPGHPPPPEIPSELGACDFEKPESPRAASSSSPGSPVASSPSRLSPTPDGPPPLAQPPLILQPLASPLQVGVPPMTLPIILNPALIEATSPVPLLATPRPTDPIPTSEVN
inactive: ibrutinib 0.007 | [1] -0.001 | ralimetinib 0.051 | [2] -0.03 | [3] -0.011 | [4] -0.003 | [5] -0.011 | [6] -0.015 | [7] 0.017 | [8] 0.012 | vemurafenib 0.023 | [9] 0.04 | barasertib 0.087 | [10] -0.004 | volasertib -0.05 | [11] 0.006 | [12] -0.011 | [13] -0.046 | saracatinib -0.011 | sotrastaurin 0.019

EEFSEC (UniProt P57772)
inactive: ibrutinib 0.031 | [1] -0.03 | ralimetinib 0.019 | [2] -0.013 | [3] -0.025 | [4] -0.011 | [5] 0.005 | [6] 0.011 | [7] 0.039 | [8] 0.006 | vemurafenib 0.031 | [9] 0.024 | barasertib 0.031 | [10] -0.067 | volasertib -0.035 | [11] -0.012 | [12] -0.073 | [13] 0.009 | saracatinib -0.015 | sotrastaurin -0.016

FANCI (UniProt Q9NVI1)
inactive: ibrutinib -0.024 | [1] 0.022 | ralimetinib 0.02 | [2] -0.024 | [3] -0.038 | [4] -0.021 | [5] 0.026 | [6] 0.002 | [7] 0.033 | [8] 0.014 | vemurafenib 0.018 | [9] 0.021 | barasertib 0.045 | [10] -0.028 | volasertib -0.053 | [11] 0.031 | [12] 0.021 | [13] -0.119 | saracatinib 0.017 | sotrastaurin 0.02

FHOD1 (UniProt Q9Y613)
inactive: ibrutinib 0.001 | [1] 0.03 | ralimetinib 0.041 | [2] -0.019 | [3] -0.002 | [4] -0.006 | [5] 0.006 | [6] 0.003 | [7] 0.025 | [8] -0.004 | vemurafenib -0.018 | [9] 0.018 | barasertib 0.042 | [10] -0.05 | volasertib -0.034 | [11] 0.048 | [12] 0.013 | [13] -0.017 | saracatinib 0.015 | sotrastaurin 0.036

FAM118A (UniProt Q9NWS6)
inactive: ibrutinib -0.024 | [1] 0.01 | ralimetinib 0.041 | [2] -0.052 | [3] -0.01 | [4] -0.004 | [5] -0.052 | [6] 0.015 | [7] 0.014 | [8] -0.004 | vemurafenib -0.013 | [9] 0.011 | barasertib 0.018 | [10] -0.017 | volasertib -0.009 | [11] -0.031 | [12] -0.135 | [13] 0.077 | saracatinib 0.063 | sotrastaurin 0.025

FAM83D (UniProt Q9H4H8)
Sequence of UniProt Q9H4H8 (Q9H4H8 whole entry, looked up): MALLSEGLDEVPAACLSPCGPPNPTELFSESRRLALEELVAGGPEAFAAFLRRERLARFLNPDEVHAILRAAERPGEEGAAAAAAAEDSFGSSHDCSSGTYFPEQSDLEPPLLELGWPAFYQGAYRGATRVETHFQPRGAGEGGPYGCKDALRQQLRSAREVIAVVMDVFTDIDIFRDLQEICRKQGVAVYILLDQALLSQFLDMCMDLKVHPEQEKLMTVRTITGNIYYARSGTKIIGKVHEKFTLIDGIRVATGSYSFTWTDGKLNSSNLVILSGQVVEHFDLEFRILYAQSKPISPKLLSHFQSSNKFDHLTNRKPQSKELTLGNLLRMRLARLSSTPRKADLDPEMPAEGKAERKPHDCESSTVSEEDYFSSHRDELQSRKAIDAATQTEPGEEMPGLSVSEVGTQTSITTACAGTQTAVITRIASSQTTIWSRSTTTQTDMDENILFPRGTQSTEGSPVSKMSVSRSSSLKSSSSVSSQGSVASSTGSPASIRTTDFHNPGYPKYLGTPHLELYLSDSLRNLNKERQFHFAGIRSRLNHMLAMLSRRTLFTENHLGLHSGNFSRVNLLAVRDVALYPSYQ
inactive: ibrutinib 0.028 | [1] 0.031 | ralimetinib 0.041 | [2] -0.018 | [3] 0.013 | [4] 0.038 | [5] -0.098 | [6] -0.032 | [7] 0.031 | [8] 0.017 | vemurafenib -0.015 | [9] 0 | barasertib 0.074 | [10] 0.045 | volasertib -0.047 | [11] -0.01 | [12] -0.052 | [13] 0.029 | saracatinib -0.008 | sotrastaurin 0.032

EIF2AK2 (UniProt P19525)
inactive: ibrutinib 0.014 | [1] 0.015 | ralimetinib -0.025 | [2] 0.035 | [3] -0.009 | [4] 0.015 | [5] -0.008 | [6] -0.015 | [7] -0.019 | [8] -0.03 | vemurafenib 0.025 | [9] 0.012 | barasertib -0.038 | [10] -0.09 | volasertib -0.03 | [11] -0.008 | [12] -0.081 | [13] 0.067 | saracatinib -0.011 | sotrastaurin 0.007

EIF2AK1 (UniProt Q9BQI3)
inactive: ibrutinib 0.007 | [1] -0.151 | ralimetinib 0.028 | [2] 0.034 | [3] -0.017 | [4] -0.001 | [5] -0.007 | [6] 0.044 | [7] 0.018 | [8] -0.072 | vemurafenib -0.004 | [9] -0.05 | barasertib 0.019 | [10] -0.016 | [11] -0.002 | [12] -0.001 | [13] -0.037 | saracatinib -0.019 | sotrastaurin 0
active: volasertib -0.287

FNBP1L (UniProt Q5T0N5)
Sequence of UniProt Q5T0N5 (Q5T0N5 whole entry, looked up): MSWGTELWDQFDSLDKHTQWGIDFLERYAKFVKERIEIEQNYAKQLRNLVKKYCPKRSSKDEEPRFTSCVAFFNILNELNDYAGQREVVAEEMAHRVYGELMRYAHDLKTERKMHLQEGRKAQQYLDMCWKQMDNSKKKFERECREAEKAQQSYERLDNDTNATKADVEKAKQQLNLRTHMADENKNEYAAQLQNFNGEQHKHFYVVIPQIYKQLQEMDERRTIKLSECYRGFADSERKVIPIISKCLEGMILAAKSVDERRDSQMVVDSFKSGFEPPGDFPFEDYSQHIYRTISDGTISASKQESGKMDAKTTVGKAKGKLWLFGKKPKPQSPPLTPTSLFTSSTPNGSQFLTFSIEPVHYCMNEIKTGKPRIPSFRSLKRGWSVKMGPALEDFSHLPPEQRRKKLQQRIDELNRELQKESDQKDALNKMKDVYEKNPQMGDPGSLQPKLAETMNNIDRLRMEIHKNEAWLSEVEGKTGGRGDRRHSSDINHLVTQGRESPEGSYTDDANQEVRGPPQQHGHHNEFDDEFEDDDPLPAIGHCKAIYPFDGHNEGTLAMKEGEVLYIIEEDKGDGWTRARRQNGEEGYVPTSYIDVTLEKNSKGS
inactive: ibrutinib 0.034 | [1] -0.006 | ralimetinib 0.055 | [2] -0.082 | [3] -0.003 | [4] 0 | [5] 0.066 | [6] -0.007 | [7] 0.035 | [8] 0.034 | vemurafenib 0.003 | [9] 0.029 | barasertib 0.167 | [10] -0.085 | volasertib -0.068 | [11] -0.013 | [12] -0.024 | [13] -0.019 | saracatinib -0.013 | sotrastaurin 0.048
